Measured values from PubChem BioAssay AID430 (Sanford-Burnham Center for Chemical Genomics, 2006).
In all, about 63,000 compounds went through this assay and about 1,100 (1.7%) were called active. This is one part of a sample in which actives are shown more often than they occur. Potency and affinity values are given separately. Unmarked numbers belong to inactive results. Cut-off read from the data, not from the text of the source: active = cytotoxicity above about 50%; inactive = the rest.

Assay: cytotoxicity in HPDE-C7 cells, cell-based, fluorescence, HTS (AID 430);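 note: cells exposed to compound for 48 hours before viability readout; 0% = vehicle and 100% = reference cytotoxic drug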
Conditions: HPDE-C7 pancreatic duct cells viability, at 10 µM, active compounds read high
With `Cc1ccc(CC2(O)CC(C)N(C)CC2C)c(C)c1` (stereo not given) the cytotoxicity was 0.1%. For `Cc1noc(C)c1C(=O)OCC(=O)c1c[nH]c2ccccc12`, the cytotoxicity was 4.1%. Work on `CCN1C(=O)C2(C(C#N)=C(N)Oc3c2c(C)nn3-c2ccccc2)c2ccccc21` (stereo not given) yielded a cytotoxicity of -16%. With `CC(C)(C)c1cc(C(=S)N2CCN(CCO)CC2)cc(C(C)(C)C)c1O` the cytotoxicity was -4.1%. In the case of `Cc1oc(C)c2c(=O)ccc3c(c12)OC(N)=C(C#N)C3c1ccccc1` (stereo not given), the cytotoxicity is reported as -51.8%. With `CCOC(=O)C1=C(c2ccccc2)NC(SCC(=O)Nc2ccccc2C)=C(C#N)C1c1ccco1` (stereo not given) the cytotoxicity was 32.9%. Molecule `Cc1ccc(N2CCN(C(=O)c3ccccc3)CC2)c(C)c1` has a cytotoxicity of -29.9%. In the case of `CCCCCc1c(C)nc(NCc2ccccc2)[nH]c1=O`, the cytotoxicity is reported as -8.7%. With `CC(=O)N1CCN=C1SCc1ccc(Br)cc1` the cytotoxicity was 1.6%. With `Cc1ccc2c(c1)[nH]c1c(N3CCN(Cc4ccccc4)CC3)ncnc12` the cytotoxicity was 82.2% (active). With `O=C1c2ccccc2-c2ncnc3cccc1c23` the cytotoxicity was 0.7%. In the case of `COc1ccc(C(C(=O)OC(C)CN(C)C)c2ccccc2)cc1` (stereo not given), the cytotoxicity is reported as 4.3%. With `CCN1CCN(c2ncnc3c2cnn3-c2ccc(C)cc2C)CC1` the cytotoxicity was -8.1%. Molecule `Cc1ccc(C(C(=O)NC(C)(C)C)N(CC2CCCO2)C(=O)Cn2nnc(-c3ccc(C)o3)n2)cc1` (stereo not given) has a cytotoxicity of -0.4%. In the case of `CCCc1ccc(Oc2cn[nH]c2-c2ccc(O)c(C)c2O)cc1`, the cytotoxicity is reported as 103% (active). Work on `COc1ccc(-c2cc(C(=O)N3CCN(c4ccccn4)CC3)c3ccccc3n2)cc1` yielded a cytotoxicity of 32%. Molecule `C=CCn1c(N)c(C(=O)NCc2ccco2)sc1=S` has a cytotoxicity of 2.4%. `CC1Cc2ccccc2N1C(=O)CSc1ncccc1C(=O)O` (stereo not given) showed a cytotoxicity of -4.3%. `O=C(Cn1cnc2ccccc2c1=O)OCC(=O)c1ccc2c(c1)OCCO2` showed a cytotoxicity of 3%. For `CCOC(=O)c1c(-c2cccs2)csc1NC(=O)CN1CC(C)OC(C)C1` (stereo not given), the cytotoxicity was 61.1% (active). With `CCCCN(C)S(=O)(=O)c1ccc(C(=O)Nc2nnc(-c3cccs3)o2)cc1` the cytotoxicity was 59.9% (active). With `Cn1c(=O)c2c(nc(N3CCCCC3)n2CCSc2nc3ccccc3o2)n(C)c1=O` the cytotoxicity was -14.5%. Molecule `CCOC(=O)/C=C1\SCC(=O)N1CC(=O)Nc1ccccc1OC(F)F` has a cytotoxicity of 2.3%. Molecule `Cc1c(C(=O)N2CCCC2)oc2c1-c1[nH]ncc1CC2` has a cytotoxicity of 1%. `Cn1c(=O)c2c(SCC(=O)N3CCC(Cc4ccccc4)CC3)nc(C3CC3)nc2n(C)c1=O` gave a cytotoxicity of -3.8%. In the case of `COc1ccc(C(=O)N(CN2CCCC2=O)c2nccs2)cc1OC`, the cytotoxicity is reported as 6.2%. Work on `CCOC(=O)CSc1nnc([C@H](CC(C)C)NC(=O)OC(C)(C)C)o1` yielded a cytotoxicity of 1.4%. `COc1cc(-c2csc(C)n2)ccc1O` gave a cytotoxicity of -29.1%. `COc1ccccc1NC(=O)c1cc(Sc2nncn2C)nc2ccccc12` showed a cytotoxicity of 4.7%. Work on `COCCn1c(SCC(=O)Nc2cccc(C)c2)nnc1C(C)C` yielded a cytotoxicity of 1%. `O=C(Nc1ccc(N2CCN(C(=O)c3ccccc3)CC2)cc1)c1ccc(Br)o1` showed a cytotoxicity of -3.2%. In the case of `COC(=O)CSc1nnc(-c2ccc(OC)cc2OC)o1`, the cytotoxicity is reported as 3.4%. With `Cc1ccc(OCc2nc(-c3ccccn3)no2)c(Br)c1` the cytotoxicity was 12.5%. `Fc1ccc(-c2nnc(-c3ccc(Cl)cc3Cl)o2)cc1` gave a cytotoxicity of 1.1%. In the case of `COc1ccc(C(=O)CSc2nnc(-c3ccc(S(=O)(=O)N4CCOCC4)cc3)o2)cc1`, the cytotoxicity is reported as 56.1% (active). In the case of `CCC(C)N(C(=O)Cn1nnc2ccccc21)C(C(=O)NCc1ccco1)c1cccc(OC)c1` (stereo not given), the cytotoxicity is reported as -10.2%. Molecule `Clc1ccc(-n2nnnc2-c2ccccc2)cc1` has a cytotoxicity of -17.1%. With `COc1ccccc1NC(=O)c1ccc(-c2ccccc2F)o1` the cytotoxicity was -0.2%. Work on `S=c1[nH]nc(Cc2c[nH]c3ccccc23)o1` yielded a cytotoxicity of -0.8%. For `Cn1c(=Nc2ccc(N3CCOCC3)cc2)ccc2ccccc21`, the cytotoxicity was 0.9%. In the case of `Cc1nnc(SCCn2c(N3CCN(C)CC3)nc3c2c(=O)[nH]c(=O)n3C)s1`, the cytotoxicity is reported as -9.1%. For `Cc1cccc(OCCCC(=O)Nc2ccc3c(c2)OCO3)c1`, the cytotoxicity was 34%. Molecule `O=C(O)C1CC=CCC1C(=O)Nc1ccc(S(=O)(=O)N2CCCc3ccccc32)cc1` (stereo not given) has a cytotoxicity of 30.6%. `O=c1c2ccccc2c(C=NCCO)c(O)n1-c1ccccc1` gave a cytotoxicity of 1.2%. Work on `CCOC(=O)/C=C1\NC(C)(C)Cc2cc(OC)c(O)cc21` yielded a cytotoxicity of 1.4%. `Cn1c2c(c(=O)n(C)c1=O)C(NC(=O)c1ccco1)(C(F)(F)F)C(=O)N2` (stereo not given) gave a cytotoxicity of -22.3%. With `OCCN1CCN(C(c2cccs2)c2ccc3cccnc3c2O)CC1` (stereo not given) the cytotoxicity was 79.3% (active). For `COc1ccccc1C1CC(=O)Nc2cc3c(cc21)OCCO3` (stereo not given), the cytotoxicity was 54.4% (active). Work on `O=C(CCNS(=O)(=O)c1cccs1)Nc1ccccc1F` yielded a cytotoxicity of -34.3%. For `Cc1cc(=O)c2ccccc2[nH]1`, the cytotoxicity was -8.3%. `O=C(C1CCN(S(=O)(=O)c2ccc(Br)s2)CC1)N1CCc2ccccc21` gave a cytotoxicity of 10.9%. In the case of `COc1ccc(CNc2nc3c(c(=O)n(Cc4ccc(Cl)cc4)c(=O)n3C)n2C)cc1`, the cytotoxicity is reported as 26.6%. For `CCc1nc(SCC(=O)N2CCCc3ccccc32)c2c(=O)n(C)c(=O)n(C)c2n1`, the cytotoxicity was -9%. `O=C(COC(=O)C1CCN(C(=O)c2ccc(Cl)cc2)CC1)c1ccco1` gave a cytotoxicity of 1.1%. `CCOC(=O)COn1c(=O)c[n+]([O-])c2ccccc21` gave a cytotoxicity of -1.5%. Molecule `O=C(NCCSCc1ccco1)Nc1ccc(Cl)cc1` has a cytotoxicity of -8.4%. In the case of `C1CCN(c2nc(N3CCCC3)nc(N3CCNCC3)n2)C1`, the cytotoxicity is reported as 2.6%. Molecule `Cc1cc2n(n1)C(c1ccc(O)cc1)Nc1ccccc1-2` (stereo not given) has a cytotoxicity of 7.9%. With `CCOC(=O)N1CCN(c2c(-c3ccccc3)c3cc(Cl)ccc3[nH]c2=O)CC1` the cytotoxicity was 7.4%. In the case of `CCCCOC(=O)Cn1c(=O)c2c(nc(Br)n2Cc2ccccc2)n(C)c1=O`, the cytotoxicity is reported as -12.6%. For `Cc1noc(C)c1CSc1ncnc2ccccc12`, the cytotoxicity was 4.7%. Molecule `Cn1c(N2CCN(c3ccccn3)CC2)nc2c1c(=O)n(Cc1ccccc1Cl)c(=O)n2C` has a cytotoxicity of -12.8%. Work on `Cc1cccc(NC(=O)Nc2ccc(C#N)cc2)n1` yielded a cytotoxicity of -0.1%. With `O=C(N1CCN(c2ccccn2)CC1)N1c2ccccc2Sc2ccccc21` the cytotoxicity was 66.7% (active). For `Cn1cc(C(=O)NC2CCCCCC2)c(=O)c2cc(S(=O)(=O)N3CCCC3)ccc21`, the cytotoxicity was -2.6%. In the case of `Cc1ccc(C(=O)CSc2ncn[nH]2)cc1`, the cytotoxicity is reported as 17.6%. `CCOC(=O)C1=C(c2ccccc2)Nc2ncnn2C1c1ccccn1` (stereo not given) showed a cytotoxicity of -3.2%. `CCOC(=O)N1CCN(S(=O)(=O)c2cc(Cl)c(OC)cc2Cl)CC1` showed a cytotoxicity of -2.9%. For `O=C(c1ccco1)N1CCN(C(=O)N2c3ccccc3Sc3ccccc32)CC1`, the cytotoxicity was 73.2% (active). For `Cc1cc(NC(=O)c2cc(-c3ccncc3)nc3c(C)cccc23)no1`, the cytotoxicity was 64.9% (active). With `CC(C)(C)c1cc(Br)ccc1OCC(=O)Nc1ncn[nH]1` the cytotoxicity was 21.9%. Work on `CC(C)OC(=O)c1c(NC(=O)c2cccs2)sc2c1CCCC2` yielded a cytotoxicity of 9.8%. `O=C(Nc1cnn(Cc2ccc(F)cc2)c1)c1cc2nc(-c3ccco3)cc(C(F)(F)F)n2n1` gave a cytotoxicity of 38.9%. In the case of `O=C(Nc1cc(=O)c2ccccc2o1)N1CCOCC1`, the cytotoxicity is reported as 11.2%. With `CCn1c2ccccc2c2cc(C3C(C#N)=C(C)NC(C)=C3C#N)ccc21` the cytotoxicity was -2.6%. For `CC(C)n1nc(C(=O)Nc2nc3ccc(S(C)(=O)=O)cc3s2)c2ccccc2c1=O`, the cytotoxicity was 54.4% (active). Molecule `CC(C)Cn1c(N)c(C(=O)NCCN2CCOCC2)c2nc3ccccc3nc21` has a cytotoxicity of -16.3%. `CCOC(=O)CC(=O)CSc1nc(N)c(C#N)c(-c2ccc(F)cc2)c1C#N` showed a cytotoxicity of 5.6%. `O=S(=O)(NCCc1csc(-c2ccccc2)n1)c1ccc2c(c1)OCCO2` gave a cytotoxicity of 6.2%. `O=C(CCSc1ccccc1)N1CCOCC1` showed a cytotoxicity of 2.9%. In the case of `O=C(OCc1cc(-c2ccccc2)no1)c1ccc2ccccc2n1`, the cytotoxicity is reported as -17.4%. With `O=C(c1ccc(Br)s1)N1CCN(Cc2ccc3c(c2)OCO3)CC1` the cytotoxicity was 11.8%. Molecule `Cc1cc(=O)[nH]c(SCC2COC3(CCCCC3)O2)n1` (stereo not given) has a cytotoxicity of -12.2%. Molecule `CCC(C)SCc1nc2ccccc2[nH]1` (stereo not given) has a cytotoxicity of -5.4%. In the case of `FC(F)(F)c1cc(-c2ccco2)nc(NCc2ccco2)n1`, the cytotoxicity is reported as 0.5%. With `O=C(NCC1(N2CCOCC2)CCCCC1)c1ccc(Cl)c(S(=O)(=O)NCc2ccco2)c1` the cytotoxicity was -1.6%. `Cc1ccc2cccc(S(=O)(=O)N3CCN(c4cccc(Cl)c4)CC3)c2n1` showed a cytotoxicity of 7%. `OCCN(CCO)c1ncnc2c1sc1nc(N3CCOCC3)c3c(c12)CCCC3` showed a cytotoxicity of -3.9%. Work on `CCc1nc(OCCN(C)C)c2oc3ccccc3c2n1` yielded a cytotoxicity of -12.4%. In the case of `Cc1cc(C)c2[nH]c(=O)c(CN(Cc3ccc4c(c3)OCO4)Cc3nnnn3C3CCCC3)cc2c1`, the cytotoxicity is reported as 14.9%. In the case of `CCN(CC)c1ccc2cc(-c3nc4ccccc4n3C)c(=O)oc2c1`, the cytotoxicity is reported as 67% (active). `CCOc1cc(S(=O)(=O)n2c(C)nc3ccccc32)ccc1F` showed a cytotoxicity of 2.2%. For `O=C(Nc1ccccc1)N(CCN1CCOCC1)Cc1ccccc1F`, the cytotoxicity was -7.5%. For `CS(=O)CCC(NS(=O)(=O)c1ccccc1)C(=O)O` (stereo not given), the cytotoxicity was -7.3%. `Cc1cc(C(=O)COC(=O)c2ccc3c(c2)OCO3)c(C)n1Cc1cccs1` showed a cytotoxicity of -3.8%. With `O=c1[nH]c2ccccc2n1CCCOc1ccccc1` the cytotoxicity was 5%. For `CCn1c(SCC(=O)N(Cc2ccccc2)C2CCS(=O)(=O)C2)nc2ccccc2c1=O` (stereo not given), the cytotoxicity was -7.3%. Molecule `CCN(CC)S(=O)(=O)c1cccc(C(=O)Nc2nncs2)c1` has a cytotoxicity of -14.1%. `Cn1cc(S(=O)(=O)Cc2ccc(F)cc2)c2ccccc21` showed a cytotoxicity of 8.8%. Molecule `Cc1ccc2nc3ccc(N4CCCC4)nn3c(=O)c2c1` has a cytotoxicity of 4.6%.
